Screening data from PubChem.
PPARg SRC1 recr – PPARgamma agonists recruiting SRC-1 coactivator, primary screen, biochemical; Peroxisome proliferator-activated receptor gamma (Homo sapiens), P37231; AID 631, 2007; activation, % at 8 µM; PPARgamma-SRC-1 coactivator recruitment biochemical assay; 200,000 compounds, 0.41% hits; in the data active = activation above about 19%
Target sequence (P37231 whole entry, looked up): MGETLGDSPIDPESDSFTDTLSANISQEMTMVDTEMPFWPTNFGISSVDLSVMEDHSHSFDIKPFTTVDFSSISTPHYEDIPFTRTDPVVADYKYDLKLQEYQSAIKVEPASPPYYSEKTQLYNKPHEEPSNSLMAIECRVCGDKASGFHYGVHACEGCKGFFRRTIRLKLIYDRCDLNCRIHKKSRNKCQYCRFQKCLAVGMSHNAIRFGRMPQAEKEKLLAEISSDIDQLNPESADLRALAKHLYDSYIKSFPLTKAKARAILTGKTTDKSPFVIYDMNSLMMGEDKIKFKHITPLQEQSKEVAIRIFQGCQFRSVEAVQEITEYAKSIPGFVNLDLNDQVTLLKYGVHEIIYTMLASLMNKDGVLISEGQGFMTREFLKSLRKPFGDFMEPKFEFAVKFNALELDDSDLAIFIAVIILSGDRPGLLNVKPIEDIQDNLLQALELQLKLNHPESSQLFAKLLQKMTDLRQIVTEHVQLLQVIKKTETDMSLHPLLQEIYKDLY
SRC1 TRFRET art – TR-FRET detection interference compounds, primary screen, artefact control for PPARgamma SRC-1 recruitment agonists, biochemical, TR-FRET emission ratio. TR-FRET ratio at 8 µM. AID 1051, 2008. TR-FRET detection artefact counter-screen; stronger effect = higher value. 99,000 compounds, 0.34% hits; in the data active = TR-FRET ratio above about 2300
PPARg SRC2 recr – agonists of PPARg-SRC-2 recruitment, primary screen, biochemical, HTS | 200,000 compounds, 0.34% hits | Peroxisome proliferator-activated receptor gamma (Homo sapiens), P37231 | activation, % at 8 µM | PPARgamma LBD-SRC-2 recruitment; in the data active = activation above about 22%
SRC2 TRFRET art – TR-FRET signal artefacts, primary screen, artefact control for PPARgamma SRC-2 agonist project, biochemical; TR-FRET artefact counter-screen; stronger effect = higher value; TR-FRET ratio at 8 µM; 200,000 compounds, 0.4% hits; AID 1049, 2008
SRC3 TRFRET art – TR-FRET detection interference compounds, artefact control for PPARgamma SRC-3 recruitment agonists, biochemical, TR-FRET ratio; TR-FRET artefact counter-screen, PPARgamma/SRC-3 format; stronger effect = higher value; 99,000 compounds, 0.39% hits; TR-FRET ratio at 8 µM; AID 1048, 2008
PPARg SRC3 recr – PPARgamma agonists recruiting SRC-3 coactivator, primary screen, biochemical | Peroxisome proliferator-activated receptor gamma (Homo sapiens), P37231 | biochemical PPARgamma/SRC-3 coactivator recruitment assay | activation, % at 8 µM | 200,000 compounds, 0.26% hits; in the data active = activation above about 23%
Each line names hits and unclear results; the compound was inactive in the other large screens. The list is not random: actives were taken first. Their share in the collection is about 0.84%. Cut-off read from the data, not from the text of the source, unless noted: active = TR-FRET ratio above about 2000; inactive = the rest.

CCC1(C)CC2(CCCN(CCC(=O)c3ccccc3)C2)CCO1 (stereo not given)	none
CCn1c(SCC(=O)O)nnc1C1CCCCC1	PPARg SRC3 recr 29 (no result: SRC1 TRFRET art, SRC3 TRFRET art)
Cc1cc(NC(=O)c2cc(-c3ccc(C)s3)nc3ccccc23)no1	none (no result: SRC1 TRFRET art, SRC3 TRFRET art)
CCOC(=O)C(C)Oc1ccc(OCc2ccccc2)cc1 (stereo not given)	none
COCCn1c(=NC(=O)c2cc(-c3cccs3)nc3ccccc23)sc2cc(S(N)(=O)=O)ccc21	none
S=C(Nc1ccc(Cl)c(Cl)c1)NC1CCCCC1	none (no result: SRC1 TRFRET art, SRC3 TRFRET art)
CCOc1ccc(-c2nn(-c3ccccc3)cc2/C=C2\SC(=S)N(C3CCS(=O)(=O)C3)C2=O)cc1 (stereo not given)	none (no result: SRC1 TRFRET art, SRC3 TRFRET art)
CCN1C(=O)/C(=C/C=C2/SCCN2C)SC1=S	none (no result: SRC1 TRFRET art, SRC3 TRFRET art)
Cc1cc([N+](=O)[O-])ccc1NC(=O)C[n+]1ccc(N(C)C)cc1	none
O=C(Nc1nc(-c2ccc3c(c2)OCCO3)cs1)c1ccc(S(=O)(=O)N2CCCCC2)cc1	none (no result: SRC1 TRFRET art, SRC3 TRFRET art)
S=C(NCCC1=CCCCC1)NCc1ccco1	none
Cc1ccccc1CNC(=O)C(=O)Nc1nccs1	none
O=C(c1cc(-c2cccs2)nc2ccccc12)N1CCN(c2ccccc2)CC1	none
COc1ccc(Nc2nc(-c3ccccc3)c(C(=O)Nc3cccnc3)s2)cc1	SRC1 TRFRET art 2466, SRC3 TRFRET art 2178
CCc1ccc(CNC(=O)C2CCN(S(=O)(=O)N3CCC4(CC3)OCCO4)CC2)cc1	none
CC(C(=O)NC(C)(C)C)N1C(=O)c2cccc3cccc(c23)C1=O (stereo not given)	none
OCCN=C1CCCc2c1[nH]c1ccc(Br)cc21	PPARg SRC1 recr 18.9 (no result: SRC1 TRFRET art, SRC3 TRFRET art)
COc1ccc(-c2ccc(SCC(=O)c3cccs3)nn2)cc1	SRC3 TRFRET art 2137
Cc1nn(-c2ccc(Cl)cc2)c2sc(C(=O)c3c(N)n(C)c(=O)n(C)c3=O)cc12	PPARg SRC1 recr 25 (no result: SRC1 TRFRET art, SRC3 TRFRET art)
COc1cccc(CNC(=O)CCS(=O)(=O)c2cccs2)c1	none (no result: SRC1 TRFRET art, SRC3 TRFRET art)
COc1cc(OC)cc(-c2nnc(SCC(=O)N(Cc3ccccc3)C(C)(C)C)o2)c1	PPARg SRC2 recr 23 (no result: SRC1 TRFRET art, SRC3 TRFRET art)
COc1cccc(C2C(C(=O)c3cc4ccccc4o3)=C(O)C(=O)N2CCN(C)C)c1OC (stereo not given)	PPARg SRC3 recr 28 (no result: SRC1 TRFRET art, SRC3 TRFRET art)
N#Cc1c(-c2ccco2)nc(SCC(=O)Nc2cccc(Cl)c2)[nH]c1=O	SRC2 TRFRET art 2164 (no result: SRC1 TRFRET art, SRC3 TRFRET art)
O=C(COC(=O)c1ccc(Cl)c(S(=O)(=O)N2CCc3ccccc3C2)c1)Nc1ncc(Cl)cc1Cl	SRC3 TRFRET art 2156
CCOCCN1CCN(C(=O)CN2CCCC2=O)CC1	none
O=C(NCCCCNC(=O)c1ccc(Cl)s1)c1ccc(Cl)s1	none (no result: SRC1 TRFRET art, SRC3 TRFRET art)
Cc1cccc(N2C(S)=C(C#N)C(=O)NC2c2ccco2)c1 (stereo not given)	none
Cc1cc(NC(=O)c2cc(-c3cccs3)nc3ccccc23)no1	none (no result: SRC1 TRFRET art, SRC3 TRFRET art)
Cc1cccc(Nc2nnc(SCC(=O)c3ccc(Br)s3)s2)c1C	SRC3 TRFRET art 2057
O=C(N/N=C/c1cccs1)c1ccc(NC(=O)c2ccccc2Cl)cc1	none
N#CC1=C(N)OC2=C(CCC/C2=C/c2ccoc2)C1c1ccoc1 (stereo not given)	PPARg SRC3 recr 30.9 (no result: SRC1 TRFRET art, SRC3 TRFRET art)
CSc1ncccc1C(=O)OCC(=O)c1cccc(Br)c1	none
O=[N+]([O-])c1ccc(O)c(-c2nc(-c3ccccc3)c(-c3cccs3)[nH]2)c1	none (no result: SRC1 TRFRET art, SRC3 TRFRET art)
N/C(=N\OC(=O)COc1ccc(Br)cc1Cl)c1ccccn1	none
COc1ccc(-c2cc(-c3ccccc3)c(C#N)c(SCC(=O)Nc3ncc(C)s3)n2)cc1	SRC3 TRFRET art 2402
COC(=O)c1ccc(C2/C(=C(\O)c3cccc(OC)c3)C(=O)C(=O)N2CCCN(C)C)cc1 (stereo not given)	none
CC(C)NC(=O)NC(=O)CSc1ccccc1F	SRC3 TRFRET art 3589, PPARg SRC3 recr 38.2
O=C(Nc1nc(-c2nc3ccccc3s2)cs1)c1ccc(S(=O)(=O)N2CCOCC2)cc1	none (no result: SRC1 TRFRET art, SRC3 TRFRET art)
COc1cccc2sc(N3CCN(c4nc5ccccc5s4)CC3)nc12	PPARg SRC3 recr 31 (no result: SRC1 TRFRET art, SRC3 TRFRET art)
CC(C)C(=O)N1C2CCC1CC(O)(c1ccc(F)cc1)C2 (stereo not given)	PPARg SRC3 recr 48.0 (no result: SRC1 TRFRET art, SRC3 TRFRET art)
O=C(Nc1nc(-c2ccc3ccccc3c2)cs1)C1CCN(S(=O)(=O)c2cccs2)CC1	SRC3 TRFRET art 2381
O=C(N/N=C/C(Br)=C/c1ccccc1)NC1CCCCC1	none
Oc1ccc(NCc2cccc(OCc3ccc(F)cc3)c2)cc1	PPARg SRC1 recr 23.1
O=C(CNCc1ccc(F)cc1)Nc1ccccc1[N+](=O)[O-]	none
COc1ccc(S(=O)(=O)N2CCN(C3Cc4ccccc4C3)CC2)cc1	SRC3 TRFRET art 2079
O=C(COc1ccc(/C=N/NC(=O)c2cc3ccccc3o2)cc1Br)Nc1ccccc1	PPARg SRC2 recr 63, SRC2 TRFRET art 3281 (no result: SRC1 TRFRET art, SRC3 TRFRET art)
CCOC(=O)CS(=O)(=O)c1ccccc1	none (no result: SRC1 TRFRET art, SRC3 TRFRET art)
CNS(=O)(=O)c1ccc(NCC2COc3ccccc3O2)c([N+](=O)[O-])c1 (stereo not given)	none
CCN(CC)CCN1C(=O)C(O)=C(C(=O)c2sc(C)nc2C)C1c1cccnc1 (stereo not given)	none (no result: SRC1 TRFRET art, SRC3 TRFRET art)
O=C(CSc1ccc(-c2ccccc2)nn1)c1cccs1	none
O=c1c(-c2ccco2)[n+]([O-])c2ccccc2n1OCc1ccccc1[N+](=O)[O-]	none
Brc1ccc(C=Nc2ccc(Nc3ccccc3)cc2)s1	PPARg SRC2 recr 29
C/C(=N\Nc1nc2ccccc2s1)c1ccc(Br)s1	PPARg SRC1 recr 22.6
CC(=O)c1c(C)[n+]([O-])c2ccc3c(non3O)c12	SRC2 TRFRET art 1981
CCN(CC)CCN(Cc1cc2cc3c(cc2[nH]c1=O)OCCO3)C(=O)NC1CCCCC1	PPARg SRC1 recr 19.2 (no result: SRC1 TRFRET art, SRC3 TRFRET art)
Cc1ccc(CNC(=O)C(=O)Nc2nccs2)cc1	none
Cc1cc([N+](=O)[O-])ccc1N=Nc1c(N)[nH]n(-c2ccccc2)c1=O	SRC1 TRFRET art 2323
Clc1cccc2sc(N3CCN(c4ccccc4)CC3)nc12	PPARg SRC2 recr 28
CCn1nnc(-c2ccc(N)cc2)n1	none
CCC(=O)NC(=S)Nc1ccc(NC(=S)NC(=O)c2ccccc2)cc1	PPARg SRC1 recr 24.3, SRC1 TRFRET art 2679
